TLR9-MyD88 inh – inhibitors of TLR9-MyD88 association in cells, primary screen, cell-based, CHO, BLA complementation, fluorescence; CCF4 FRET ratio; inhibition, % at 4.98 µM; 340,000 tested, 0.21% active; AID 504734, 2011;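 active = inhibition above the mean over all tested compounds plus 3 SD, cut at about 21% in these data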
TLR4 MyD88 comp – inhibitors of TLR4-MyD88 association in cells, primary screen, cell-based, HeLa CL3-4, BLA complementation, FRET ratio; Toll-like receptor 4 (Homo sapiens) + Myeloid differentiation primary response protein …; HeLa CL3-4 TLR4/MyD88 BLA complementation; inhibition, % at 8.4 µM; 200,000 tested, 0.18% active; AID 861, 2007; in the data active = inhibition above about 25%
NPR1 activator – GC-A stimulated cGMP production enhancers – HEK293 GC-A cells, cGMP TR-FRET, EC30 ANP, primary screen; Atrial natriuretic peptide receptor 1 (Homo sapiens), P16066; 0% at EC30 ANP, 100% saturating ANP; activation, % at 10 µM; 370,000 tested, 0.14% active; in the data active = activation above about 40%
Target sequence (P16066 whole entry, looked up): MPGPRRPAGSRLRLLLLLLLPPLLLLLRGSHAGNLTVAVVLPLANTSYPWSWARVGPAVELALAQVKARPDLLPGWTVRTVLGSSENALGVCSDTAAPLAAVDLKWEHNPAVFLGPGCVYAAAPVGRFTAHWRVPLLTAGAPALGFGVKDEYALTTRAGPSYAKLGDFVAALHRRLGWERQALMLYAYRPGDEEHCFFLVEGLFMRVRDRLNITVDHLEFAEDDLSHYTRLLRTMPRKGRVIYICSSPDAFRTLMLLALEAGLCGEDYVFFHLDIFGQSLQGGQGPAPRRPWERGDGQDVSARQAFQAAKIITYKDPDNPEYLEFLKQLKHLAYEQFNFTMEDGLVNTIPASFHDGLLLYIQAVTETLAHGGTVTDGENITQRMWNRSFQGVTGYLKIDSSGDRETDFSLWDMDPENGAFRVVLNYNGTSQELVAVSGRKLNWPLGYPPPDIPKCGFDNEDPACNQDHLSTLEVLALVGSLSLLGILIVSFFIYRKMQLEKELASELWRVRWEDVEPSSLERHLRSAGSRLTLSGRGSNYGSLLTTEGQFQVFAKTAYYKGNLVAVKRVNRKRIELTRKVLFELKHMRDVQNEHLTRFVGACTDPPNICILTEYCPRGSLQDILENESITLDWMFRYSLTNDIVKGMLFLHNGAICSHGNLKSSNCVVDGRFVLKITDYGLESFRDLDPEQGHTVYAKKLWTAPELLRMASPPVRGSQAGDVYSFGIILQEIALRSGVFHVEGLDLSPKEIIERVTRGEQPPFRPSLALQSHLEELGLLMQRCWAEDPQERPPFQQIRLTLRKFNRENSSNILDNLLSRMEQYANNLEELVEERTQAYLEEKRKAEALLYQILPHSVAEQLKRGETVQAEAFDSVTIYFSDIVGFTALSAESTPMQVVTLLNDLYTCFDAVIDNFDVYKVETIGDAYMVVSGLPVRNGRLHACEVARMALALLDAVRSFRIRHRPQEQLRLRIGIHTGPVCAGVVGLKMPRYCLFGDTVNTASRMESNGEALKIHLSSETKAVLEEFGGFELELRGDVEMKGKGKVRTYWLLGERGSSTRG
GC-B act – human GC-B receptor activators, primary screen, HEK293 GC-B cells, cGMP TR-FRET, EC30 CNP; activation, % at 10 µM; 0% at EC30 CNP, 100% saturating CNP; Atrial natriuretic peptide receptor 2 (Homo sapiens), P20594; 370,000 tested, 0.11% active; AID 1920062, 2024;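 active = activation at 10 µM reaching about 35% in either raw or pattern-adjusted values, limit read from the data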
NOD2 RIPK2 PPI – NOD2-RIPK2 binding disruptors in cells, primary screen, fluorescence, CHO cells, BLA complementation. Receptor-interacting serine/threonine-protein kinase 2 (Homo sapiens), O43353. CCF4 ratio. inhibition, % at 4.98 µM. 360,000 tested, 0.38% active. AID 624267, 2012; in the data active = inhibition above about 21%
Neddyl block – inhibitors of cullin neddylation, primary screen, biochemical, TR-FRET, uHTS, NAE and Ubc12. 360,000 tested, 0.58% active. AID 651699, 2012. inhibition, % at 25 µM. NEDD8-conjugating enzyme Ubc12 (Homo sapiens) + NEDD8-activating enzyme E1 regulatory …; in the data active = inhibition above about 36%
Neddyl inh conf – blockade of NEDD8 conjugation to cullin – biochemical, TR-FRET, single concentration, confirmation; 1,800 tested, 13% active; TR-FRET cullin neddylation biochemical assay; shares compounds with Neddyl block; calls only at 25 µM; in the data active = inhibition above about 40%;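 note: neddylation substrate is the cullin 1 ring ligase complex with SKP2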
A number is an active result; – = inactive; · = no result given; + = active, no number. An excerpt weighted towards active compounds, which were near 1.2% of everything screened.

SMILES | TLR9-MyD88 inh | TLR4 MyD88 comp | NPR1 activator | GC-B act | NOD2 RIPK2 PPI | Neddyl block | Neddyl inh conf
COc1ccccc1NC(=O)NNC(=O)c1ccc2ccccc2c1O | – | · | – | – | – | 40 | –
Cn1c(Cc2cccs2)nnc1SCC(=O)Nc1ccc2c(c1)OCO2 | · | · | – | – | · | · | ·
Cc1cnc(NC(=O)C2CC(=O)N(c3cccc(Cl)c3)C2)s1 (configuration not stated) | – | · | – | 37.1 | – | – | ·
Cc1ccc(Oc2nc3c(C)cccn3c(=O)c2/C=C(\C#N)C(N)=O)cc1 | – | · | – | – | – | 46 | –
Cc1ccc(-n2nc3c(=S)[nH]nc(C)c3c2C)cc1 | – | – | 40.9 | – | – | – | ·
COCCCNC(=O)/C(C#N)=C/c1c(N2CCN(c3ccc(OC)cc3)CC2)nc2c(C)cccn2c1=O | – | · | – | – | – | 55 | –
N=c1c(S(=O)(=O)c2ccccc2)cc2c(=O)n3ccccc3nc2n1CCCN1CCOCC1 | – | · | – | – | – | 63 | –
COc1ccc(-c2nn(C)c3sc(C(=O)NCCN(C)C)cc23)cc1OC | – | · | – | – | – | – | ·
Cn1cncc1C#Cc1ccc2cc(CCO)oc(=O)c2c1 | – | · | – | – | – | 37 | –
O=C1OCCC1Sc1nnnn1-c1ccccc1 (configuration not stated) | – | – | – | – | – | – | ·
COCCCNC(=S)N/N=C/c1ccc(O)cc1O | · | · | – | – | – | – | ·
COc1ccccc1-c1sc2cc3c(cc2c1C#Cc1cncn1C)OCO3 | – | · | – | – | – | 30 | +
COc1ccccc1C1c2c(ncn(-c3ccccc3)c2=N)Oc2ccc3ccccc3c21 (configuration not stated) | · | · | – | – | · | · | ·
CCn1nc(NC(=O)c2cccnc2)c2cc3ccccc3nc21 | – | – | – | – | – | 41 | –
O=C(NCCCO)/C(=C/c1ccc(-c2cccc([N+](=O)[O-])c2)o1)NC(=O)c1ccccc1 | – | – | – | – | – | – | ·
Fc1cc2[nH]c(=S)[nH]c2cc1Cl | – | · | – | – | – | 38 | –
COc1ccc(-n2c(SCC(=O)Nc3ccc(NC(C)=O)cc3)nc3c([nH]c4ccccc43)c2=O)cc1OC | – | · | – | – | – | – | ·
COc1ccc(-c2cc(-c3ccco3)[nH]c(=O)c2C#N)cc1 | – | · | – | – | – | 54 | –
Cn1nc(/C=C/c2ccccc2)ccc1=O | – | – | – | – | – | 50 | –
O=C(NNC(=O)c1csc(-c2cnccc2C(F)(F)F)n1)c1ccc(C(F)(F)F)cc1 | · | · | – | – | – | 42 | –
CC(C)(C)c1ccc(-c2nnc(SCC(=O)Nc3ccccc3-c3ccccc3)n2Cc2ccco2)cc1 | · | · | – | – | · | · | ·
O=C(Nc1ccc(F)cc1)c1cccnc1NCCc1ccccc1 | – | – | – | – | – | – | ·
COc1ccccc1/C=N/Nc1cc(C)nc2ccc(C)cc12 | – | · | – | – | – | 40 | –
NC(=O)CCCn1c(C(=O)c2ccc(Cl)cc2)c2ccc([N+](=O)[O-])cc2[n+]1[O-] | – | · | – | – | – | – | ·
COc1ccc(-c2cc(C(=O)N=Nc3c(O)[nH]c4ccccc34)[nH]n2)cc1 | · | · | – | – | · | · | ·
NNc1nc2ccccc2c(=O)n1Cc1ccccc1 | – | · | – | – | – | 41 | –
O=C(c1cc2ccccc2cc1O)N1CCN(c2ccc([N+](=O)[O-])cc2)CC1 | – | · | – | – | – | – | ·
O=c1ccc(/C=C/c2ccccc2)nn1Cc1ccccc1 | – | – | – | – | – | 49 | –
COCCCNC(=O)/C(C#N)=C/c1c(N2CCN(c3ccccc3)CC2)nc2ccccn2c1=O | – | · | – | – | – | 62 | +

From PubChem BioAssay
